Experimental data as given in PubChem BioAssay AID1159580 (chemical genetic matrix, 2015).
Values joined by “and” are separate entries in the source; they are usually repeats but may differ in a detail not shown here. Identical values can stand only once. About 2,000 (36%) of roughly 5,500 compounds were called active. Not shown: some 18% with an inconclusive outcome. Rule as the data show it: active = normalized growth mostly below about 0.91 (no sharp cut-off); inconclusive = no clear call, values can overlap the other calls; inactive = mostly above about 0.92. The list shows a part of the results.

Test: chemical genetic growth profiling, strain panel (AID 1159580);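 also: tested at 20 µM; growth read once vehicle control cultures reached saturation at 30 °C; 1 = growth at the plate median or of vehicle wells; lower values mean less growth of the strain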
Conditions: growth OD

Measured: normalized growth

Cc1cc(O)c2c(c1)Cc1cccc(O)c1C2=O
0.573 (active) and 1.05 (inactive): S. cerevisiae deletion strains, locus YJL095W, strain BCK1, stronger effect = lower value
active: S. cerevisiae deletion strains, locus YEL061C, strain CIN8, stronger effect = lower value 0.848 | S. cerevisiae deletion strains, locus YGR229C, strain SMI1, stronger effect = lower value 0.677 | S. cerevisiae deletion strains, locus YIL066C, strain RNR3, stronger effect = lower value 0.717 | S. cerevisiae deletion strains, locus YIR030C, strain dcg1, stronger effect = lower value 1.1 [resistant] | S. cerevisiae deletion strains, locus YJL187C, strain SWE1 (second series), stronger effect = lower value 0.742 | S. cerevisiae deletion strains, locus YKR001C, strain vps1, stronger effect = lower value 0.865 | S. cerevisiae deletion strains, locus YLR039C, strain RIC1, stronger effect = lower value 0.261 | S. cerevisiae deletion strains, locus YLR262C, strain YPT6, stronger effect = lower value 0.517 | S. cerevisiae deletion strains, locus YOL006C, strain TOP1, stronger effect = lower value 0.261 | S. cerevisiae deletion strains, locus YPL055C, strain LGE1, stronger effect = lower value 0.753 | S. cerevisiae strains, strain wild type, stronger effect = lower value 0.881
inactive: S. cerevisiae deletion strains, locus YAL013W, strain DEP1, stronger effect = lower value 0.978 | S. cerevisiae deletion strains, locus YBR021W, strain FUR4, stronger effect = lower value 1.09 | S. cerevisiae deletion strains, locus YBR229C, strain ROT2, stronger effect = lower value 1.02 | S. cerevisiae deletion strains, locus YCL029C, strain bik1, stronger effect = lower value 1.01 | S. cerevisiae deletion strains, locus YDL035C, strain GPR1, stronger effect = lower value 0.978 | S. cerevisiae deletion strains, locus YDL074C, strain BRE1, stronger effect = lower value 0.832 | S. cerevisiae deletion strains, locus YDL101C, strain DUN1, stronger effect = lower value 0.951 | S. cerevisiae deletion strains, locus YDL134C, strain PPH21, stronger effect = lower value 0.992 | S. cerevisiae deletion strains, locus YDL185W, strain tfp1, stronger effect = lower value 1 | S. cerevisiae deletion strains, locus YDL192W, strain arf1, stronger effect = lower value 1.02 | S. cerevisiae deletion strains, locus YDR101C, strain arx1, stronger effect = lower value 1.01 | S. cerevisiae deletion strains, locus YDR150W, strain NUM1, stronger effect = lower value 1.02 | S. cerevisiae deletion strains, locus YDR162C, strain NBP2, stronger effect = lower value 0.905 | S. cerevisiae deletion strains, locus YDR318W, strain mcm21, stronger effect = lower value 0.982 | S. cerevisiae deletion strains, locus YDR388W, stronger effect = lower value 0.998 | S. cerevisiae deletion strains, locus YDR502C, strain sam2, stronger effect = lower value 1 | S. cerevisiae deletion strains, locus YER110C, stronger effect = lower value 1.01 | S. cerevisiae deletion strains, locus YER155C, strain BEM2, stronger effect = lower value 1.02 | S. cerevisiae deletion strains, locus YER167W, strain BCK2, stronger effect = lower value 0.941 | S. cerevisiae deletion strains, locus YGL078C, strain dbp3, stronger effect = lower value 1.02 | S. cerevisiae deletion strains, locus YGL086W, strain mad1, stronger effect = lower value 0.979 | S. cerevisiae deletion strains, locus YGL248W, strain PDE1, stronger effect = lower value 0.958 | S. cerevisiae deletion strains, locus YGR078C, strain PAC10, stronger effect = lower value 0.979 | S. cerevisiae deletion strains, locus YGR135W, strain pre9, stronger effect = lower value 1.02 | S. cerevisiae deletion strains, locus YGR252W, strain gcn5, stronger effect = lower value 0.914 | S. cerevisiae deletion strains, locus YHR030C, strain SLT2, stronger effect = lower value 0.96 and 1.05 | S. cerevisiae deletion strains, locus YHR079C, strain IRE1 (second series), stronger effect = lower value 1.02 | S. cerevisiae deletion strains, locus YHR079C, strain IRE1, stronger effect = lower value 1.04 | S. cerevisiae deletion strains, locus YHR094C, strain hxt1, stronger effect = lower value 1.01 | S. cerevisiae deletion strains, locus YHR129C, strain ARP1, stronger effect = lower value 0.926 | S. cerevisiae deletion strains, locus YHR200W, strain rpn10, stronger effect = lower value 1.05 | S. cerevisiae deletion strains, locus YIL073C, strain SPO22, stronger effect = lower value 0.898 | S. cerevisiae deletion strains, locus YIL125W, strain kgd1, stronger effect = lower value 0.998 | S. cerevisiae deletion strains, locus YJL134W, strain LCB3, stronger effect = lower value 1.01 | S. cerevisiae deletion strains, locus YJL168C, strain set2, stronger effect = lower value 1 | S. cerevisiae deletion strains, locus YJR043C, strain POL32, stronger effect = lower value 1.01 | S. cerevisiae deletion strains, locus YJR066W, strain TOR1, stronger effect = lower value 0.938 | S. cerevisiae deletion strains, locus YJR075W, strain HOC1, stronger effect = lower value 0.971 | S. cerevisiae deletion strains, locus YKL009W, strain mrt4, stronger effect = lower value 1.05 | S. cerevisiae deletion strains, locus YKL068W, stronger effect = lower value 1.02 | S. cerevisiae deletion strains, locus YKL085W, strain MDH1 (second series), stronger effect = lower value 1.03 | S. cerevisiae deletion strains, locus YKL085W, strain MDH1, stronger effect = lower value 1.03 | S. cerevisiae deletion strains, locus YKL190W, strain CNB1, stronger effect = lower value 0.995 | S. cerevisiae deletion strains, locus YLR058C, strain SHM2, stronger effect = lower value 0.922 | S. cerevisiae deletion strains, locus YLR102C, strain apc9, stronger effect = lower value 1.05 | S. cerevisiae deletion strains, locus YLR113W, strain HOG1, stronger effect = lower value 1.05 | S. cerevisiae deletion strains, locus YLR268W, strain sec22, stronger effect = lower value 0.93 | S. cerevisiae deletion strains, locus YLR330W, strain CHS5, stronger effect = lower value 0.957 | S. cerevisiae deletion strains, locus YLR342W, strain FKS1 (second series), stronger effect = lower value 0.918 | S. cerevisiae deletion strains, locus YLR371W, strain rom2, stronger effect = lower value 1.02 | S. cerevisiae deletion strains, locus YLR418C, strain cdc73, stronger effect = lower value 0.902 | S. cerevisiae deletion strains, locus YML016C, strain PPZ1, stronger effect = lower value 0.999 | S. cerevisiae deletion strains, locus YML032C, strain rad52, stronger effect = lower value 0.906 | S. cerevisiae deletion strains, locus YML124C, strain tub3, stronger effect = lower value 1.03 | S. cerevisiae deletion strains, locus YMR078C, strain ctf18, stronger effect = lower value 0.974 | S. cerevisiae deletion strains, locus YMR223W, strain ubp8, stronger effect = lower value 1.06 | S. cerevisiae deletion strains, locus YMR307W, strain GAS1, stronger effect = lower value 0.874 | S. cerevisiae deletion strains, locus YNL067W, strain RPL9B, stronger effect = lower value 0.932 | S. cerevisiae deletion strains, locus YNL183C, strain NPR1, stronger effect = lower value 0.967 | S. cerevisiae deletion strains, locus YNL233W, strain BNI4, stronger effect = lower value 0.946 | S. cerevisiae deletion strains, locus YNL250W, strain rad50, stronger effect = lower value 0.962 | S. cerevisiae deletion strains, locus YNL271C, strain bni1, stronger effect = lower value 1.01 | S. cerevisiae deletion strains, locus YNL298W, strain CLA4, stronger effect = lower value 0.999 | S. cerevisiae deletion strains, locus YNL307C, strain MCK1, stronger effect = lower value 1 | S. cerevisiae deletion strains, locus YNL322C, strain KRE1, stronger effect = lower value 0.987 | S. cerevisiae deletion strains, locus YNR052C, strain pop2, stronger effect = lower value 0.949 | S. cerevisiae deletion strains, locus YOL012C, strain htz1 0.675 | S. cerevisiae deletion strains, locus YOL147C, strain pex11, stronger effect = lower value 1.05 | S. cerevisiae deletion strains, locus YOR061W, strain CKA2, stronger effect = lower value 0.995 | S. cerevisiae deletion strains, locus YOR069W, strain VPS5, stronger effect = lower value 0.951 | S. cerevisiae deletion strains, locus YOR136W, strain idh2, stronger effect = lower value 1 | S. cerevisiae deletion strains, locus YOR144C, strain elg1, stronger effect = lower value 1.06 | S. cerevisiae deletion strains, locus YOR184W, strain ser1, stronger effect = lower value 0.984 | S. cerevisiae deletion strains, locus YOR231W, strain MKK1, stronger effect = lower value 1.07 | S. cerevisiae deletion strains, locus YOR316C, strain cot1, stronger effect = lower value 1.06 | S. cerevisiae deletion strains, locus YPL241C, strain CIN2, stronger effect = lower value 0.982 | S. cerevisiae deletion strains, locus YPL256C, strain CLN2, stronger effect = lower value 1.09 | S. cerevisiae deletion strains, locus YPR119W, strain clb2, stronger effect = lower value 1.05 | S. cerevisiae deletion strains, locus YPR141C, strain kar3, stronger effect = lower value 1.02 | S. cerevisiae deletion strains, locus YPR163C, strain tif3, stronger effect = lower value 0.982 | S. cerevisiae deletion strains, locus YPR167C, strain met16, stronger effect = lower value 1.06 | S. cerevisiae deletion strains, strain wtn01, stronger effect = lower value 0.997
